Assay [1] can be described thus: Quantitative High-Throughput drug screen in 47 multiple myeloma cell lines against the NCATS MIPE library collection: KMS28BM_JCRB cell viability assay (AID 1919874; active = well fitted cell-killing curve with a large enough effect; note: nearly all actives have a fitted effect of over 35% in size; note: potency is the fitted concentration of half-maximal effect). Conditions: CellTiter-Glo ATP, 48 h; series mostly up to 45.8 µM. The method in brief: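 ATP-based CellTiter-Glo luminescence after 48 h drug exposure (37 °C, 5% CO2) of 500 myeloma cells per well. DMSO-only wells set 100% viability, media-only wells 0%; MIPE 4.0 library added by pin tool.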
For orientation: Cellular ATP, detected with luciferase, serves as a proxy for viable cell number.

Assay [2] is described as follows: qHTS drug screen for cell cycle checkpoint inhibitors in PARPi-resistant BRCA-mutant ovarian cancer cell lines. (AID 1963452). Note: potency is the fitted concentration of half-maximal effect. The note with it: PEO1/OlaR viability, CellTiter-Glo luminescence, 96 h; for Z-AUC: stronger effect = lower value. In outline: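 PEO1, PEO4 and PEO1/OlaR ovarian cancer cells, 600 per well, exposed 96 h at 37C to a dilution series. Viability read by CellTiter-Glo luminescence, normalized to DMSO and empty wells; activity summarized as Z-AUC.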
Background: Quantitative high-throughput screening tests each substance at several concentrations.

The nature of assay [3]: qHTS for identification of novel therapeutic agents for treatment of microphthalmiaassociated transcription factor (MiT) renal cell carcinoma (RCC) (AID 1963991). Conditions: CellTiter-Glo, 48 h, stronger effect = lower value. The method in brief:
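Curves over 11 concentrations were fitted to CellTiter-Glo luminescence, scaled between empty wells (0%) and DMSO (100%) viability. Cells were UOK109, UOK124 and UOK145 TFE3-fusion RCC lines at 500/well, exposed 48 hours at 37 C.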

The mark [4] stands for this setting: measured here: PEO1 parental Z-AUC.
Setting [5] is: TFE3-RCC UOK109 viability, measured here: UOK109 Z-AUC.
Where [6] appears, read: TFE3-RCC viability, measured here: UOK124 Z-AUC.
[7] abbreviates: TFE3-RCC viability, measured here: UOK145 Z-AUC.

“And” between values parts separate entries of the source, which are not always exact repeats. Equal values may be shown once. Records with an inconclusive call do not appear. The source holds several records for some structures; these can differ, active in one and inactive in another. The source made the active and inactive calls. Unless noted, calls come from the whole dose curve.

As for `Nc1ccn(C2CO[C@H](CO)O2)c(=O)n1` (stereo partly drawn), the Potency entry in assay [1] was “inactive”. Moreover, the results for the Z-AUC in assay [2], in assay [2] (setting [4]) and in assay [2] (measured here: PEO4 Z-AUC) were 0.13 (inactive), 0.905 and 0.884, respectively. The figures for the z-score in assay [3] (setting [5]), in assay [3] (setting [6]) and in assay [3] (setting [7]) were 1.41, 1.05 and 1.04, respectively.

For the compound `NC(=O)c1cccc(-c2cccc(OC(=O)NC3CCCCC3)c2)c1`, the Potency result in assay [1] is “inactive”. Moreover, the Z-AUC in assay [2] is -0.0721 (inactive); in assay [2] (setting [4]) it was 0.554; in assay [2] (measured here: PEO4 Z-AUC) it was -0.318. Moreover, the figures for the z-score in assay [3] (setting [5]), in assay [3] (setting [6]) and in assay [3] (setting [7]) were 0.801, 0.852 and 0.744, respectively.

For `O=C(Nc1ccc(Oc2ccnc3[nH]ccc23)c(F)c1)c1cccn(-c2ccc(F)cc2)c1=O`, the Potency result in assay [1] was “inactive”. In addition, the Z-AUC in assay [2] was -0.152 (inactive); in assay [2] (setting [4]), 0.598; in assay [2] (measured here: PEO4 Z-AUC), 0.646. Also, the z-score in assay [3] (setting [5]) came to 0.0941; in assay [3] (setting [6]), 0.0675; in assay [3] (setting [7]) it was 0.349.

As for `NC(=O)Nc1sc(-c2ccc(F)cc2)cc1C(N)=O`, the Potency in assay [1] is 4.69 µM (active). The Z-AUC in assay [2] was -1.29 (inactive); in assay [2] (setting [4]), -1.13; in assay [2] (measured here: PEO4 Z-AUC), -1.05.

In the case of `CC(Cc1ccc(O)c(O)c1)(NN)C(=O)O` (stereo not drawn), in assay [1], the Potency entry is “inactive”. Also, the Z-AUC in assay [2] was 1.29 (inactive); in assay [2] (setting [4]), 0.784; in assay [2] (measured here: PEO4 Z-AUC), 0.906. Further, the z-score amounted to 0.533 in assay [3] (setting [5]), 0.304 in assay [3] (setting [6]) and 0.315 in assay [3] (setting [7]).

Regarding `Cn1cc(-c2cnn3c(N)c(Br)c([C@H]4CCCNC4)nc23)cn1`, the Potency in assay [1] is 4.69 µM (active); in assay [2], 3.47 µM (active). The Z-AUC in assay [2] is -0.529 (inactive); in assay [2] (setting [4]), 0.414 and -1.48; in assay [2] (measured here: PEO4 Z-AUC) it was 0.266 and -1.31.

`COc1cc(OC)c(NC(=O)Nc2cc(C)on2)cc1Cl`: the Potency result in assay [1] is “inactive”. In addition, the values for the Z-AUC in assay [2], in assay [2] (setting [4]) and in assay [2] (measured here: PEO4 Z-AUC) were 1.05 (inactive), 1.02 and 1.3, respectively. Moreover, the figures for the z-score in assay [3] (setting [5]), in assay [3] (setting [6]) and in assay [3] (setting [7]) were 0.422, 0.71 and 0.616, respectively.

On to `CCCCC(=O)O[C@]1(C(=O)CO)[C@@H](C)C[C@H]2[C@@H]3CCC4=CC(=O)C=C[C@]4(C)[C@@]3(F)[C@@H](O)C[C@@]21C`, for which the Potency result in assay [1] is “inactive”. The Z-AUC in assay [2] was -0.479 (inactive); in assay [2] (setting [4]), 0.863; in assay [2] (measured here: PEO4 Z-AUC), 0.108. Further, the z-score in assay [3] (setting [5]) is -0.136; in assay [3] (setting [6]) it was 0.0594; in assay [3] (setting [7]), 0.664.

As to `Cn1cc(-c2ccc3ncc(Cc4ccc5ncccc5c4)n3n2)cn1`, in assay [1], the Potency entry was “inactive”. Also, the figures for the Z-AUC in assay [2], in assay [2] (setting [4]) and in assay [2] (measured here: PEO4 Z-AUC) were 0.547 (inactive), 0.877 and 0.786, respectively. For the same compound, the z-score in assay [3] (setting [5]) was -0.236; in assay [3] (setting [6]) it was 0.125; in assay [3] (setting [7]), -0.113.

(Values after PubChem BioAssay (NCATS).)
